Compound activity deposited in PubChem by National Center for Advancing Translational Sciences (NCATS).
TDP1 cell noCPT: qHTS for Inhibitors of human tyrosyl-DNA phosphodiesterase 1 (TDP1): qHTS in cells in absence of CPT | DT40 Tdp1-/- hTDP1 cells, no CPT, ATP luminescence, 48 h | Potency, µM (highest dose often 46.2 µM), for inactives: top-dose activity change, negative = growth inhibition, most hits filed as inhibitors | hit rate 15% among 420,000 | AID 686978, 2013; further: potency means the concentration at half of the fitted maximal effect; nearly all actives have a fitted effect of over 55% in size
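A cellular qHTS used chicken DT40 cells lacking endogenous Tdp1 but carrying stably transfected human TDP1. Compounds were applied without camptothecin, and cell growth kinetics were judged by ATP-dependent luminescence after ≥48 hr.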
HT1080 IDH1KD tx: kills HT-1080 cells with IDH1 knockdown | HT-1080 IDH1 knockdown viability, ATP luminescence, 48 h | Potency, µM (series often up to 46.1 µM), for the others: at the highest dose activity, negative = toxicity, actives largely listed as cytotoxic | hit rate 2% among 360,000;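 further: potency means the concentration at half of the fitted maximal effect; 0% = DMSO wells and -100% = cell-free medium wells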
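Assay cells: HT-1080 with IDH1 knockdown, 750 per well, RPMI/5% FBS. Exposure: 48 h at 37 °C following 2 h pre-incubation. Read: CellTiter-Glo luminescence; fitted concentration-response, curve class assigned.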
TDP1 cell CPT: DT40-hTDP1 cell growth loss with CPT; Potency, µM (titrated, usually from 46.2 µM), for the others: at the highest dose activity change, negative = growth inhibition, actives largely listed as inhibitors; hit rate 12% among 420,000; chicken DT40 Tdp1-/-;hTDP1 cells + 20 nM CPT, ATP luminescence, 48 h; further: potency means the concentration at half of the fitted maximal effect; nearly all actives have a fitted effect of over 55% in size
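Chicken DT40 Tdp1-/- cells complemented with human TDP1, 400 cells/well, exposed to compounds plus 20 nM camptothecin for at least 48 h at 37 C; viability read as ATP content by CellTiter-Glo luminescence.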
HT1080-NT tox: kills 2HG-producing HT-1080-NT fibrosarcoma cells; Potency, µM (highest dose often 46.1 µM), inactives show top-dose activity, negative = less viability, most hits filed as cytotoxic; AID 686970; hit rate 1.6% among 360,000; HT-1080-NT fibrosarcoma viability, CellTiter-Glo ATP luminescence, 48 h;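 further: NT is the 2HG producing partner of a matched IDH1 knockdown line; potency means the concentration at half of the fitted maximal effect; 0% = DMSO-treated cells and -100% = media-only wells without cells; nearly all actives have a fitted effect of over 55% in size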
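Viability by CellTiter-Glo luminescence after 48 h compound exposure at 37C of HT-1080-NT cells (750/well, RPMI, 5% FBS). % activity scaled between DMSO wells and medium-only wells, then curve-fitted and categorized by curve class.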
ALOX12 inh: ALOX12 (human) lipoxygenase inhibition; P18054; purified 12hLO, xylenol orange hydroperoxide absorbance; Potency, µM (top dose mostly 108 µM), without a hit: top-dose activity change, negative = inhibition, actives largely listed as inhibitors; hit rate 1.1% among 580,000; AID 1671190; further: potency means the concentration at half of the fitted maximal effect
Target sequence (P18054 whole entry, looked up): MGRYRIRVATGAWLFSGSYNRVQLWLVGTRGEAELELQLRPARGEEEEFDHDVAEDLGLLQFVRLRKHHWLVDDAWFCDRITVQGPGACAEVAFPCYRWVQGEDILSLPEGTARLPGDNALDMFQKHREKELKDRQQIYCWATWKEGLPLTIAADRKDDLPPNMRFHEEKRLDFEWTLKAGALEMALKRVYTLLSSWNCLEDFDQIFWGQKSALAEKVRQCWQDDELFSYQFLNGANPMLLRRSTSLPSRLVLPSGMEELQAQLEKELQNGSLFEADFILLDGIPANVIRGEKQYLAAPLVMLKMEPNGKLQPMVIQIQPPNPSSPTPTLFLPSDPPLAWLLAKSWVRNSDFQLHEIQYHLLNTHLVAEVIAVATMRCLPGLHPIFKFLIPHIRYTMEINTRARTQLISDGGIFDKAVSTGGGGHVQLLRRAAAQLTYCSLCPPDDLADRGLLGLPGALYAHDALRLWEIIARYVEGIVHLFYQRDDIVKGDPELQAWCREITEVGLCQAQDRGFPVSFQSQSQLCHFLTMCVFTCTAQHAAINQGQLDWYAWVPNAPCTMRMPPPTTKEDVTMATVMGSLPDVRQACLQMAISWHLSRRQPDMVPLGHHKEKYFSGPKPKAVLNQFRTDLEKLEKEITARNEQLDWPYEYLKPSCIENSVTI
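Purified human 12hLO (150 nM final) in 25 mM Hepes, 0.01% Triton X-100, pH 7.0 was preincubated 15 min at room temperature with compound. Then 40 uM arachidonic acid was added, 30 min. Hydroperoxide was read by Fe-XO absorbance ratio 573/405 nm.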
IL-1B inflam inh: inflammasome signaling inhibition, IL-1 beta readout; THP-1 LPS/ATP IL-1B secretion, AlphaLISA, 16 h; hits give low values; activity change, % at 57.5 µM; hit rate 4.7% among 360,000; in the data active means activity change below about -50%; inconclusive means mostly about -30% to -49%
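THP-1 cells pretreated 1 hr with compounds (up to 57.5 uM final), then stimulated with LPS (250 ng/mL final) plus ATP (1.25 mM final); secreted IL-1B measured by AlphaLISA after 16 hr, decreased signal indicating inhibition.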
Active calls of the source: *; u = inconclusive; x = no result given; [ ] = dose if it differs, or a comment. Many of the other results were omitted from the sample, so hits are more common in it than they were. Unless noted, the call rests on the fitted dose curve; in most records, active means well fitted curve in the direction sought with a large enough effect; inconclusive means small, poorly fitted or top-dose-only effect, or another doubt; inactive means no such curve, though single readings can be large; an effect the other way counts as inactive or inconclusive. Unless noted, on the % scale 0 is the no-effect control and ±100 the full control effect.

SMILES	TDP1 cell noCPT	HT1080 IDH1KD tx	TDP1 cell CPT	HT1080-NT tox	ALOX12 inh	IL-1B inflam inh
COc1ccc(-c2csc(/C(C#N)=C(\O)CSc3nccn3C)n2)cc1OC	14.6µM*	-7.0%	u	-10.8%	0.0%	-15.2
COc1ccc(C2c3[nH]c4ccccc4c3CCN2C(=O)CCC2CCCC2)cc1 (stereo not drawn)	u	x	20.6µM*	x	-26.2%	x
CN(C(=O)c1ccccc1C(=O)OCC(=O)NCc1cccs1)C1CCCCC1	-14.8%	0.4%	3.0%	-4.6%	-7.4%	-17.6
Cc1ccc(-c2csc(NC(=O)C[n+]3cc(-c4ccccc4)n4c3CCC4)n2)cc1	18.4µM*	u	20.6µM*	-22.9%	68.4%	-87.4*
COc1ccc(CCC(=O)N2CCN(S(=O)(=O)c3ccc(C)cc3)CC2)cc1	-28.5%	-0.1%	-19.3%	8.8%	-39.2%	-21.9
O=C(N/N=C/c1ccc(-c2ccc([N+](=O)[O-])cc2)o1)[C@H]1C[C@@H]1c1ccccc1	u	10.7%	u	2.7%	-3.7%	15.3
O=C(Nc1ccccn1)C1=C(c2ccccc2)S(=O)(=O)CCO1	x	x	x	x	-11.0%	x
CC1(C(=O)NCc2ccco2)Cc2c(-c3ccc(C(N)=O)cc3)ccnc2O1 (stereo not drawn)	3.66µM*	2.91µM*	4.11µM*	3.26µM*	1.4%	52.0
CCN(CC)C(=O)C1CCCN(c2ncnc3c2cnn3-c2ccc(Cl)cc2)C1 (stereo not drawn)	18.4µM*	-1.7%	u	-7.3%	-2.5%	-53.9*
CCOC(CNCc1cc(C)c2[nH]c3ccccc3c2c1C)OCC	11.6µM*	u	16.4µM*	-3.4%	-22.2%	-95.6*
COc1cccc(-c2nc(CS(=O)CC(=O)NCCc3ccccc3)c(C)o2)c1 (stereo not drawn)	u	-1.6%	u	-3.8%	-2.9%	30.3
N/C(=N\OC(=O)c1ccccc1)C(C(=O)NOC(=O)c1ccccc1)C1CCCCC1 (stereo not drawn)	18.4µM*	u	25.9µM*	u	-4.3%	u
COC1CCOC2(CCN(C(=O)Nc3cccc(C)c3)CC2)C1 (stereo not drawn)	x	x	x	x	57.3%	x
COc1ccccc1-c1cc2c(nc1-c1ccccc1)nc(C(=O)NCCN(C)C)n2C	x	x	x	x	-3.3%[176 µM]	x
CCOC(=O)[C@@H]1[C@H]2COc3cc(OC)ccc3[C@H]2N2C(=O)N(c3ccc(C(F)(F)F)cc3)C(=O)[C@]12C	20.6µM*	u	14.6µM*	u	-5.7%	-17.4
OCCN1CCN(c2nc(N3CCCCC3)nc(N3CCCCC3)n2)CC1	18.4µM*	-24.2%	u	-1.7%	1.3%	-27.9
CC1(C)Cc2c(sc3c2c(=N)n(Cc2ccco2)c(=O)n3Cc2ccccc2)CO1	u	-13.7%	18.4µM*	-10.0%	4.3%	-22.6
CCOc1ccc(-c2cc(C(=O)O)c3ccccc3n2)cc1	u	11.2µM*	u	u	u	21.0
Cc1ccc2nc(SCC(=O)c3c(C)[nH]c4ccccc34)[nH]c2c1	18.4µM*	-3.1%	23.1µM*	-13.1%	-10.2%	u
OCc1cccc(-c2csc(C(O)(c3ccccc3)C(F)(F)F)n2)c1 (stereo not drawn)	u	u	u	-25.3%	u	37.3
O=C(Nc1ccc(Cl)cc1F)c1ccc(=O)n(CCOc2ccccc2)n1	x	x	x	x	1.0%	x
CS(=O)(=O)c1ccc(C(O)C(CO)NC(=O)C(Cl)Cl)cc1 (stereo not drawn)	1.64µM*	x	u	x	x	x
COc1ccc(-c2cc3nc(C4CCN(C(=O)OC(C)(C)C)CC4)c(C(=O)Nc4cc(C)cc(C)c4)cn3n2)cc1	16.4µM*	x	u	x	1.5%	x
Cc1ccc(NC(=O)C(c2ccccc2)N2CCN(C(=O)C3CC3)CC2)cc1Cl (stereo not drawn)	x	x	x	x	16.0%	x
COc1ccc(S(=O)(=O)N(C)CC(=O)Nc2cccc(C(C)=O)c2)cc1Cl	12.6µM*	-2.8%	12.6µM*	7.4%	14.4%	5.9
SMILES	TDP1 cell noCPT	HT1080 IDH1KD tx	TDP1 cell CPT	HT1080-NT tox	ALOX12 inh	IL-1B inflam inh
COc1cc(C2c3c([nH]c(=O)[nH]c3=O)Nc3ccc4ccccc4c32)cc(OC)c1OC (stereo not drawn)	-21.6%	-25.6%	-0.2%	u	u	-92.3*
CSc1ccc(-c2nc3cnccn3c2Nc2ccc3c(c2)OCO3)cc1	u	u	u	u	x	86.4
CCOC(=O)[C@@H]1[C@H]2COc3cc(OC)ccc3[C@H]2N2C(=O)N(c3ccc(OC)cc3)C(=O)[C@]12C	u	5.6%	u	0.0%	16.1%	-1.7
COc1cccc(CCC(=O)N2CCCCCC2CN2CCC(OC)CC2)c1 (stereo not drawn)	x	x	x	x	0.9%	x
COC(=O)[C@H]1[C@H](CO)[C@H]2Cn3c(ccc(Br)c3=O)[C@H]2N1Cc1ccccc1Cl	x	x	x	x	35.5µM*	x
CCOCCSc1nnc(-c2nn(Cc3ccccc3)c(=O)c3ccccc23)o1	x	x	x	x	28.2µM*	x
O=C(N/N=C/c1cccc2nccnc12)c1ccccc1O	3.26µM*	-22.3%	5.8µM*	u	0.0%	247.7
CCC(C)n1c(SCC(=O)N2CCOCC2)nc2c1c(=O)n(C)c(=O)n2C (stereo not drawn)	x	x	x	x	-7.1%	x
Cc1cccc(C)c1NC(=O)COc1ccc2c(C)c(Cc3ccccc3)c(=O)oc2c1C	u	6.6%	16.4µM*	5.3%	-20.9%	27.2
CCOC(=O)N1CCN(S(=O)(=O)c2ccc(C(=O)NNc3nc4c(C)cccc4s3)cc2)CC1	16.4µM*	u	16.4µM*	u	u	86.4
O=[N+]([O-])c1cc(C(F)(F)F)ccc1NC1CCN(Cc2ccccc2)C1 (stereo not drawn)	-19.6%	-20.2%	u	-0.3%	u	u
O=C(NCc1ccncc1)c1ccc(OCc2ccccc2)cc1	13µM*	-0.3%	20.6µM*	-10.8%	13.9%	-20.0
CCOCCOC(=O)COc1ccc2c(=O)c(-c3ccc(Cl)cc3)c(C(F)(F)F)oc2c1	x	x	x	x	11.6%	x
C=C1C=C(C(F)F)n2ncc(C(=O)Nc3cccc(CC)c3)c2N1	-13.6%	x	-1.0%	x	x	x
Cc1c(C(=O)c2cccs2)oc2ccccc12	x	x	x	x	29.4%	x
CCCCN1C(=O)C(CC(=O)NC(c2ccccc2)c2ccccc2)CC(C(=O)N(C(C)C)C(C)C)=C1C (stereo not drawn)	20.6µM*	6.7%	23.1µM*	-3.1%	-16.7%	-29.0
O=C(C(Sc1nc2ccccc2o1)c1ccccc1)N1CCCC1 (stereo not drawn)	x	x	x	x	-7.2%	x
COc1ccc(-c2nnc(SCC(=O)c3ccc[nH]3)o2)cc1	-21.9%	11.8%	-17.9%	-2.0%	23.0%	20.1
N#C/C(=C\c1ccc(-c2ccccc2[N+](=O)[O-])o1)C(N)=O	7.0%	0.2%	-22.8%	4.6%	-3.8%	-15.2
COc1cccc(C(=O)COc2ccc(NC(=O)c3ccccc3)cc2)c1	u	-6.0%	u	-6.2%	-1.1%	-10.2
COC(=O)C1=C(C)N(Cc2ccc(Cl)cc2)C(=S)NC1c1ccc(OC)cc1 (stereo not drawn)	x	x	x	x	39.8µM*	x
Cc1cc(-n2c(C)nc3ccccc3c2=O)ccc1NC(=O)c1ccc([N+](=O)[O-])cc1	u	x	u	x	-14.1%	x
